Structures are written as SMILES. Records with an inconclusive call do not appear. Entries that show only a call come without a potency. Active and inactive are the calls of the source. Calls follow the shape of the dose curve; as a rule, active = well fitted curve in the direction sought with a large enough effect; inconclusive = small, poorly fitted or top-dose-only effect, or another doubt; inactive = no such curve, though single readings can be large; an effect the other way counts as inactive or inconclusive.
Potency is read from the fitted curve at half-maximal effect.

System in one experiment: not listed separately
Kind of experiment: Primary fluorescence-based thiol-reactive (MSTI) qHTS assay for identification of artifact compounds. (AID 1845221). Also: nearly all actives have a fitted effect of over 65% in size. The conditions noted are these: MSTI thiol-reactivity probe, 1 h; series mostly up to 53.8 µM. The essentials: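 Probe: MSTI 4 uM, PBS pH 7.4, 2% DMSO. Incubation 1 h, RT, light-protected. Readout fluorescence 525/598 nm.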
In general terms: In qHTS, concentration-response curves come from the screen itself.
As to `OC[C@H]1O[C@H](O[C@]2(CCl)O[C@H](CCl)[C@@H](O)[C@@H]2O)[C@H](O)[C@@H](O)[C@H]1Cl`, the Potency result was “inactive”.
Still for that read-out and setting: next, `CC(=O)OCC(=O)[C@@]1(O)CC[C@H]2[C@@H]3CCC4=CC(=O)C=C[C@]4(C)[C@H]3[C@@H](O)C[C@@]21C`: “inactive”; `CC(C)(C)NC(=O)[C@@H]1CN(Cc2cccnc2)CCN1C[C@@H](O)C[C@@H](Cc1ccccc1)C(=O)N[C@H]1c2ccccc2C[C@H]1O`: “inactive”.
For the compound `COC(=O)C1=C(C)NC(C)=C(C(=O)O[C@@H]2CCCN(Cc3ccccc3)C2)[C@@H]1c1cccc([N+](=O)[O-])c1`, the Potency result is “inactive”.
Still for that read-out and setting: the same measure for `COC(=O)CCc1ccc(OCC(O)CNC(C)C)cc1` (stereo not given): “inactive”; for `C#C[C@]1(OC(C)=O)CC[C@H]2[C@@H]3CCC4=C[C@@H](OC(C)=O)CC[C@@H]4[C@H]3CC[C@@]21C`: “inactive”.
The same measure, in the same setting: the same measure for `O=C(OCCOCCO)c1ccccc1Nc1cccc(C(F)(F)F)c1`: “inactive”; for `NC(=NCCCCCCN=C(N)/N=C(\N)Nc1ccc(Cl)cc1)/N=C(\N)Nc1ccc(Cl)cc1`: “inactive”; for `Cc1onc(-c2c(Cl)cccc2Cl)c1C(=O)N[C@@H]1C(=O)N2[C@@H]1SC(C)(C)[C@@H]2C(=O)O`: “inactive”.
Same read-out and setting: the same measure for `Cc1nc2n(c(=O)c1CCN1CCC(c3noc4cc(F)ccc34)CC1)CCC[C@H]2O`: “inactive”; for `O=c1[nH]c(=O)n([C@H]2CCCO2)cc1F`: “inactive”.
Regarding `CCCCS(=O)(=O)N[C@@H](Cc1ccc(OCCCCC2CCNCC2)cc1)C(=O)O`, the Potency result is “inactive”.
The same measure, in the same setting: next, `COc1ccc(CN2CCN(C(c3ccc(F)cc3)c3ccc(F)cc3)CC2)c(OC)c1OC`: “inactive”; `CN(C)CCCOc1nn(Cc2ccccc2)c2ccccc12`: “inactive”.
With `Cc1ccccc1C(=O)Nc1ccc(C(=O)N2CCCC(N(C)C)c3ccccc32)cc1` (stereo not given), the Potency entry is “inactive”.
The same measure, in the same setting: the same measure for `CC(=O)O[C@]1(C(C)=O)CC[C@H]2[C@@H]3C[C@H](C)C4=CC(=O)CC[C@]4(C)[C@H]3CC[C@@]21C`: “inactive”.
Still for that read-out and setting: next, `CC(C)(C)CC(C)(C)c1ccc(OCCOCC[N+](C)(C)Cc2ccccc2)cc1`: “inactive”; `COc1cccc(OC)c1C(=O)N[C@@H]1C(=O)N2[C@@H]1SC(C)(C)[C@@H]2C(=O)O`: “inactive”; `CN1C(CCl)Nc2cc(Cl)c(S(N)(=O)=O)cc2S1(=O)=O` (stereo not given): “inactive”.
As to `CN1[C@@H]2CC[C@H]1CC(OC(=O)c1c[nH]c3ccccc13)C2` (stereo not given in full), the Potency result was “inactive”.
Consider `Cc1ccc(C(=O)C(C)CN2CCCCC2)cc1` (stereo not given), for which the Potency entry is “inactive”.
The same measure, in the same setting: the same measure for `CC(C)n1nc(-c2cc3cc(O)ccc3[nH]2)c2c(N)ncnc21`: 10.6 µM (active).
Same read-out and setting: the same measure for `CC(=O)OCC(=O)[C@@]1(O)[C@H](C)C[C@H]2[C@@H]3CCC4=CC(=O)C=C[C@]4(C)[C@@]3(F)[C@@H](O)C[C@@]21C`: “inactive”; for `Nc1ccn([C@@H]2O[C@H](CO)[C@@H](O)C2(F)F)c(=O)n1`: “inactive”.

For another experiment, the system named is Nanoluciferase (engineered Oplophorus gracilirostris luciferase). In words: Primary Nanoluciferase (NLuc) qHTS assay for identification of artifact compounds. (AID 1845222). The conditions noted are these: NLuc-conditioned medium, Nano-Glo luminescence, 5 min; series mostly up to 54.1 µM. The gist of the method:
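Using secreted nanoluciferase in S16 culture medium (0.22 um filtered, 1:55 dilution), compounds were preincubated 15 min at RT. Signal was generated with Nano-Glo reagent (1:100) over 5 min.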
`OC[C@H]1O[C@H](O[C@]2(CCl)O[C@H](CCl)[C@@H](O)[C@@H]2O)[C@H](O)[C@@H](O)[C@H]1Cl`: the Potency result was “inactive”.
`CC(=O)OCC(=O)[C@@]1(O)CC[C@H]2[C@@H]3CCC4=CC(=O)C=C[C@]4(C)[C@H]3[C@@H](O)C[C@@]21C`: the Potency entry was “inactive”.
Still for that read-out and setting: the same measure for `CC(C)(C)NC(=O)[C@@H]1CN(Cc2cccnc2)CCN1C[C@@H](O)C[C@@H](Cc1ccccc1)C(=O)N[C@H]1c2ccccc2C[C@H]1O`: “inactive”; for `Cc1cc2c(cc1CC(=O)c1sccc1S(=O)(=O)Nc1onc(C)c1Cl)OCO2`: 16.9 µM (active).
Regarding `COC(=O)CCc1ccc(OCC(O)CNC(C)C)cc1` (stereo not given), the Potency entry is “inactive”.
On the same count and under the same terms, the same measure for `C#C[C@]1(OC(C)=O)CC[C@H]2[C@@H]3CCC4=C[C@@H](OC(C)=O)CC[C@@H]4[C@H]3CC[C@@]21C`: “inactive”; for `O=C(OCCOCCO)c1ccccc1Nc1cccc(C(F)(F)F)c1`: “inactive”.
Still for that read-out and setting: next, `NC(=NCCCCCCN=C(N)/N=C(\N)Nc1ccc(Cl)cc1)/N=C(\N)Nc1ccc(Cl)cc1`: “inactive”.
On the same count and under the same terms, next, `Cc1onc(-c2c(Cl)cccc2Cl)c1C(=O)N[C@@H]1C(=O)N2[C@@H]1SC(C)(C)[C@@H]2C(=O)O`: “inactive”.
Consider `Cc1nc2n(c(=O)c1CCN1CCC(c3noc4cc(F)ccc34)CC1)CCC[C@H]2O`, for which the Potency entry was “inactive”.
Take `O=c1[nH]c(=O)n([C@H]2CCCO2)cc1F`: the Potency result is “inactive”.
Turning to `CCCCS(=O)(=O)N[C@@H](Cc1ccc(OCCCCC2CCNCC2)cc1)C(=O)O`, the Potency entry was “inactive”.
On the same count and under the same terms, next, `COc1ccc(CN2CCN(C(c3ccc(F)cc3)c3ccc(F)cc3)CC2)c(OC)c1OC`: “inactive”.
For `CN(C)CCCOc1nn(Cc2ccccc2)c2ccccc12`, the Potency entry is “inactive”.
Same read-out and setting: next, `Cc1ccccc1C(=O)Nc1ccc(C(=O)N2CCCC(N(C)C)c3ccccc32)cc1` (stereo not given): “inactive”; `CC(=O)O[C@]1(C(C)=O)CC[C@H]2[C@@H]3C[C@H](C)C4=CC(=O)CC[C@]4(C)[C@H]3CC[C@@]21C`: “inactive”.
Take `CC(C)(C)CC(C)(C)c1ccc(OCCOCC[N+](C)(C)Cc2ccccc2)cc1`: the Potency result was “inactive”.
Same read-out and setting: the same measure for `COc1cccc(OC)c1C(=O)N[C@@H]1C(=O)N2[C@@H]1SC(C)(C)[C@@H]2C(=O)O`: “inactive”; for `CN1C(CCl)Nc2cc(Cl)c(S(N)(=O)=O)cc2S1(=O)=O` (stereo not given): “inactive”.
On the same count and under the same terms, next, `CN1[C@@H]2CC[C@H]1CC(OC(=O)c1c[nH]c3ccccc13)C2` (stereo not given in full): “inactive”; `CN1CCN(C(c2ccccc2)c2ccccc2)CC1`: “inactive”.
Still for that read-out and setting: the same measure for `Cc1ccc(C(=O)C(C)CN2CCCCC2)cc1` (stereo not given): “inactive”.
On to `CC(C)n1nc(-c2cc3cc(O)ccc3[nH]2)c2c(N)ncnc21`, for which the Potency entry is “inactive”.
On to `CC(=O)OCC(=O)[C@@]1(O)[C@H](C)C[C@H]2[C@@H]3CCC4=CC(=O)C=C[C@]4(C)[C@@]3(F)[C@@H](O)C[C@@]21C`, for which the Potency entry is “inactive”.
On the same count and under the same terms, next, `Cc1ccc(Nc2c(F)cccc2Cl)c(CC(=O)O)c1`: “inactive”; `Nc1ccn([C@@H]2O[C@H](CO)[C@@H](O)C2(F)F)c(=O)n1`: “inactive”.

Values taken from PubChem BioAssay (NCATS).
